From PubChem BioAssay (Tox21) come the findings set out here.

Inconclusive results are not listed. A number with no mark means an inactive call. Active and inactive are the calls of the source. The call rests on the fitted dose curve; in most records, active means well fitted inhibition curve with a large enough effect in the repeat runs; inconclusive means weak or mixed curves; inactive means no such curve, though single readings can be large or run the other way.
Further: nearly all actives have a fitted effect of over 50% in size.
On the % scale 0 is the no-effect control and ±100 the full control effect; potency means the concentration at half of the fitted maximal effect.

Cytochrome P450 1A2 (Homo sapiens), sequence (P05177 whole entry, looked up): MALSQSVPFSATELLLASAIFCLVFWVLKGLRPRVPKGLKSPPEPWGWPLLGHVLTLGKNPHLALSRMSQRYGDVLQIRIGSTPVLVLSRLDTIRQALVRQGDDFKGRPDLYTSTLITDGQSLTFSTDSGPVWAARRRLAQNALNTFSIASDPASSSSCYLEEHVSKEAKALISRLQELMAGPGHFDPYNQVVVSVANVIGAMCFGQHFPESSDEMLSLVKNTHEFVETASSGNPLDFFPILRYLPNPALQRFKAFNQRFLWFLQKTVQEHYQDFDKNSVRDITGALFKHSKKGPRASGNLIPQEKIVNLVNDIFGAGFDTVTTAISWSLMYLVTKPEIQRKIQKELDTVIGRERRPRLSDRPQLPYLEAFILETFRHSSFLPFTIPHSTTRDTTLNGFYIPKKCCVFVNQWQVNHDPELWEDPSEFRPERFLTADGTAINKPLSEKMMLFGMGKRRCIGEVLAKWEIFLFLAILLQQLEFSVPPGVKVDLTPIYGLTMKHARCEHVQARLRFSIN

The first assay deals with Cytochrome P450 2C9 (Homo sapiens) (UniProt P11712). Briefly: Cytochrome P450 Family 2 Subfamily C Member 9 (CYP2C9) small molecule antagonists: luciferase reporter qHTS assay (AID 1671198). The settings on record: P450-Glo CYP2C9 enzyme assay, luciferin luminescence; series mostly up to 115 µM; activity change, negative = inhibition: at the top concentration. In outline: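 Enzyme-substrate mix preincubated with compound 10 min at room temperature; reaction started with NADPH regeneration solution, 1 h 37C. Luminescent luciferin product read after 20 min detection reagent.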
Cytochrome P450 2C9 (Homo sapiens), sequence (P11712 whole entry, looked up): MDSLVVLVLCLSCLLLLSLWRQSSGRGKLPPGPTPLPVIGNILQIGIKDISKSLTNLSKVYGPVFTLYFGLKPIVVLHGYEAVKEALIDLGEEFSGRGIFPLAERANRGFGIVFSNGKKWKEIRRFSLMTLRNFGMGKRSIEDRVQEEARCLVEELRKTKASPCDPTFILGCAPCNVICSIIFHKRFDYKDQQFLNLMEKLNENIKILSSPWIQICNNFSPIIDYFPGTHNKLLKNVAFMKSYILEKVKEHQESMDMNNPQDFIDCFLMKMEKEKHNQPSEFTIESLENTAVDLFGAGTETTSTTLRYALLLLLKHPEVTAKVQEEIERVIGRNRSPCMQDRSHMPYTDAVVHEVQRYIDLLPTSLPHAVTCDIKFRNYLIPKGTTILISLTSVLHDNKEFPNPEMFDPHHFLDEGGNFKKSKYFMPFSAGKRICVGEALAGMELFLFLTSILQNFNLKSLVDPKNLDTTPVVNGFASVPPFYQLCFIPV
On to `C=CCc1cc(S(=O)(=O)c2ccc(O)c(CC=C)c2)ccc1O`, for which the Potency was 0.502 µM (active).

For the compound `O=C1OC(O)C(C(Cl)Cl)=C1Cl` (stereo unspecified), the “activity change, negative = inhibition” value was 1.71%.

`C=CC(=O)OCCOC1C2CCC1C1CC=CC12` (stereo unspecified): the activity change, negative = inhibition was -18.2% [at 23.6 µM].

For `Nc1cc([N+](=O)[O-])cc(Cl)c1O`, the Potency is 39.9 µM (active).

Consider `C=C(C)CCO`, for which the “activity change, negative = inhibition” value is 1.45%.

With `CCCCC/C=C\C=C\C(=O)OCC`, the Potency is 13.2 µM (active).

Regarding `C=Cc1ccncc1`, the “activity change, negative = inhibition” value was -7.83%.

For the compound `Cc1c[nH]c(=O)[nH]c1=O`, the “activity change, negative = inhibition” value is -6.31%.

For `C/C(=N\[Si](C)(C)C)O[Si](C)(C)C`, the “activity change, negative = inhibition” value was -2.9%.

As to `CC(C=O)c1ccccc1` (stereo unspecified), the Potency is 35.6 µM (active).

For `CN1CCN(CCCN2c3ccccc3Sc3ccc(Cl)cc32)CC1`, the “activity change, negative = inhibition” value was 15.6% [at 53 µM].

As for `CC(C)(C)c1cc(CCC(=O)OCCSCCOC(=O)CCc2cc(C(C)(C)C)c(O)c(C(C)(C)C)c2)cc(C(C)(C)C)c1O`, the Potency was 2.19 µM (active).

Turning to `COC(=O)c1ccc([N+](=O)[O-])cc1`, the “activity change, negative = inhibition” value is -7.1%.

On to `CCCCCCCCCCCCN1CCCC1=O`, for which the Potency was 31.7 µM (active).

Regarding `CCCCCCCCOC(=O)c1cc(O)c(O)c(O)c1`, the Potency was 2.24 µM (active).

In the case of `CCN(CC)c1ccc(C=O)cc1`, the “activity change, negative = inhibition” value is 53.6%.

With `C=CC(C)(C)O`, the “activity change, negative = inhibition” value is -6.74%.

As for `Cc1ccc(C=O)cc1`, the “activity change, negative = inhibition” value is 6.03% [at 53 µM].

Take `CC1(C)[C@H](C(=O)OCc2cccc(Oc3ccccc3)c2)[C@@H]1C=C(Cl)Cl`: the “activity change, negative = inhibition” value was 0.14%.

As for `N#Cc1ccc(C/C(=N/NC(=O)Nc2ccc(OC(F)(F)F)cc2)c2cccc(C(F)(F)F)c2)cc1`, the Potency was 22.4 µM (active).

In the case of `CO[Si](OC)(c1ccccc1)c1ccccc1`, the Potency is 20 µM (active).

In the case of `Cc1cccc(C)c1C`, the “activity change, negative = inhibition” value is -6.97%.

For the compound `[Cl][Dy]([Cl])[Cl]`, the “activity change, negative = inhibition” value was -0.231%.

With `CCOC(=O)[C@H](O)[C@@H](O)C(=O)OCC`, the “activity change, negative = inhibition” value is -3.27%.

With `Cc1ccc(C2OC[C@@H]3OC(c4ccc(C)cc4)O[C@H]([C@H](O)CO)[C@@H]3O2)cc1` (stereo partly specified), the “activity change, negative = inhibition” value was -3.83%.

`Nc1cc([N+](=O)[O-])ccc1Cl`: the “activity change, negative = inhibition” value was 25%.

For the compound `CCOC=C(C(=O)OCC)C(=O)OCC`, the “activity change, negative = inhibition” value is -12.1%.

On to `c1ccc2cc3c4ccccc4c4ccccc4c3cc2c1`, for which the “activity change, negative = inhibition” value was -18.5%.

In the case of `Brc1cc(Br)cc(Br)c1`, the “activity change, negative = inhibition” value was -10.3%.

The next assay deals with Cytochrome P450 1A2 (Homo sapiens) (UniProt P05177). Briefly: Cytochrome P450 Family 1 Subfamily A Member 2 (CYP1A2) small molecule antagonists: luciferase reporter qHTS assay (AID 1671199). Conditions: P450-Glo CYP1A2 enzyme, luciferin luminescence, 1 h; series mostly up to 115 µM; activity change, negative = inhibition: at the top concentration. In outline:
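Inhibition of CYP1A2 conversion of proluciferin to luciferin, detected by luminescence. Reaction run 1 h at room temperature with NADPH regeneration after brief compound preincubation.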
With `Cc1cccc2c1ccc1ccccc12`, the Potency was 6.33 µM (active).

For `CCOc1nc(F)cc2nc(S(=O)(=O)Nc3c(Cl)cccc3C(=O)OC)nn12`, the “activity change, negative = inhibition” value was 12.2%.

As to `C=C(C)CCO`, the “activity change, negative = inhibition” value is -14.3%.

As for `CN1CCN(CCCN2c3ccccc3Sc3ccc(Cl)cc32)CC1`, the Potency is 2.57 µM (active).

Regarding `Nc1ccc(Cl)c([N+](=O)[O-])c1`, the Potency is 31.7 µM (active).

In the case of `c1ccc2c(c1)-c1ccc3ccc4cccc5cc-2c1c3c45`, the Potency is 0.219 µM (active).

For the compound `N#Cc1ccc(C/C(=N/NC(=O)Nc2ccc(OC(F)(F)F)cc2)c2cccc(C(F)(F)F)c2)cc1`, the Potency was 25.2 µM (active).

As to `CC(c1cc(C(C)(C)C)cc(C(C)(C)C)c1O)c1cc(C(C)(C)C)cc(C(C)(C)C)c1O`, the “activity change, negative = inhibition” value was -17.4%.

With `Cc1ccc(C2OC[C@@H]3OC(c4ccc(C)cc4)O[C@H]([C@H](O)CO)[C@@H]3O2)cc1` (stereo partly specified), the “activity change, negative = inhibition” value was -6.27%.

With `Nc1cc([N+](=O)[O-])ccc1Cl`, the Potency is 17.8 µM (active).

With `CCOC=C(C(=O)OCC)C(=O)OCC`, the “activity change, negative = inhibition” value is -25.3%.

As for `c1ccc2cc3c4ccccc4c4ccccc4c3cc2c1`, the Potency was 0.225 µM (active).
